Most compounds without a hit are left out; they make up all but 8.3% or so of the library.
HCV inh: blocks hepatitis C virus | Huh7.5.1 HCVcc-Cre infection, luciferase reporter, 44 h | Potency, µM (doses to about 41.8 µM), without a hit: at the highest dose activity change, negative = inhibition, most hits filed as inhibitors | 340,000 tested, 3.4% active | AID 651820; note: potency is the fitted concentration of half-maximal effect
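Infectious HCV cell culture screen: compound-treated cells (1,000/well, pre-plated 4 h) are infected with HCVcc-Cre at roughly 0.5 moi and grown 44 h. Infection is quantified by luciferase signal after 15 min substrate incubation at room temperature.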
HCMV inh: blocks human cytomegalovirus replication; 410,000 tested, 4.5% active; HFF cells, HCMV-luciferase reporter, 72 h; active compounds read low; AID 1259415; activity change, negative = inhibition, % at 57.5 µM; in the data active = activity change below about -60%; inconclusive = no clear call, values can overlap the other calls; inactive = above about -39%
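Steps: HFFs plated, 16 h 37C; compounds added; HCMV-luciferase added to MOI 1 PFU/cell; 72 h 37C; OneGlo reagent, 5 min room temperature; luminescence read, normalized to controls.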
MARV entry inh: Marburg virus entry inhibition; 300,000 tested, 1.8% active; Marburg virus pseudotyped entry inhibition, cell reporter; Potency, µM (highest dose often 37.8 µM), for the others: at the highest dose activity change, negative = inhibition, usual class: inhibitors; calls by dose curve; tested in HEK293 cells; note: potency is the fitted concentration of half-maximal effect
FMDV inh: foot and mouth disease virus antiviral activity. 410,000 tested, 1.2% active. FMDV antiviral cell-based qHTS. AID 1159524. Potency, µM (highest dose often 57.9 µM), for inactives: at the highest dose activity change, negative = inhibition, most hits filed as inhibitors; calls by dose curve; tested in HEK293T cells; note: read-out not given here; potency is the fitted concentration of half-maximal effect; nearly all actives have a fitted effect of over 45% in size
LASV entry inh: blocks Lassa virus binding to or entry into cells; Lassa virus pseudotype entry inhibition, cell reporter; Potency, µM (doses to about 37.9 µM), for inactives: at the highest dose activity change, negative = inhibition, usual class: inhibitors; 300,000 tested, 1.2% active; AID 540256; calls by dose curve; tested in HEK293 cells; note: potency is the fitted concentration of half-maximal effect; nearly all actives have a fitted effect of over 50% in size
Giardia FBPA inh: Giardia lamblia aldolase inhibition. A8B2U2. purified Giardia FBPA. Potency, µM (series often up to 59.6 µM), inactives show top-dose activity, negative = inhibition, usual class: inhibitors. 290,000 tested, 0.71% active. AID 2451; note: potency is the fitted concentration of half-maximal effect; nearly all actives have a fitted effect of over 55% in size
Target sequence (A8B2U2 whole entry, looked up): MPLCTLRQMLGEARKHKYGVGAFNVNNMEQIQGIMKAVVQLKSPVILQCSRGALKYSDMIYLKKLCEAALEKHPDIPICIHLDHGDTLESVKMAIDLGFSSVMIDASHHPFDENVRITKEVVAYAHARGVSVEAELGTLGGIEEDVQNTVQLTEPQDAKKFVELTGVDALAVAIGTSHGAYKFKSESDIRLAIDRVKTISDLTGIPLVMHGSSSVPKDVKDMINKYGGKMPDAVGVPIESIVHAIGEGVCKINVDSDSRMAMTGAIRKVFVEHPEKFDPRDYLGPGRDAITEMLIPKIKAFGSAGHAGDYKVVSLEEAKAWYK
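40 nM FBPA preincubated 10 min at RT with compound (up to 57.5 uM final), then substrate plus GAPDH/TPI/NAD/arsenate coupling and diaphorase/resazurin added. Fluorescence read after 20 min at RT, 525/598 nm.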
Starred values were filed as active, the others as inactive; [ ] = remark or other dose. Unless noted, calls come from the whole dose curve; as a rule, active = well fitted curve in the direction sought with a large enough effect; inconclusive = small, poorly fitted or top-dose-only effect, or another doubt; inactive = no such curve, though single readings can be large; an effect the other way counts as inactive or inconclusive. % is set by controls: 0 for no effect and ±100 for the full control effect.

Screening OC[C@H]1O[C@@H](n2cnc3c(NCc4ccco4)ncnc32)[C@H](O)[C@@H]1O returned HCV inh 18µM*, HCMV inh -39, FMDV inh -24% and Giardia FBPA inh 5%.
O=C(Nc1nc2ccccc2s1)c1cnccn1 was read as HCV inh -12%, HCMV inh 126, MARV entry inh 6.5µM*, LASV entry inh inconclusive and Giardia FBPA inh 6%.
`COCc1cc([C@@H]2C[C@H]3CN(c4ccccc4)C(=O)[C@]34CCCN24)ccc1OC` gave HCV inh 8%, HCMV inh -94*, FMDV inh 11% and Giardia FBPA inh -27%.
For Cc1nn(-c2ccccc2)c(C)c1/C=N/n1c(-c2ccncc2)n[nH]c1=S the results were HCV inh 5%, HCMV inh -74*, MARV entry inh inconclusive, FMDV inh -9%, LASV entry inh inconclusive and Giardia FBPA inh -1%.
`Cc1cc(N2CCN(c3ccc(C(F)(F)F)cc3[N+](=O)[O-])CC2)c2ccccc2n1` gave HCV inh 10µM*, HCMV inh -29, FMDV inh inconclusive and Giardia FBPA inh -1%.
`O=C(Nc1ccccc1)C1=C[C@H](c2ccccc2)C[C@H](OCc2ccc(CO)cc2)O1` gave HCV inh 4%[8.37 µM], HCMV inh 6, FMDV inh 31% and Giardia FBPA inh -7%.
For COc1ccc(NC(=O)Cn2c(=O)n(CCc3ccccc3)c(=O)c3c4c(sc32)CCCC4)cc1 the results were HCMV inh -13, MARV entry inh 7%[46.1 µM], FMDV inh -13% and LASV entry inh -15%[46.1 µM].
`CC(C)C[C@H]1COc2c(Cl)cccc2S(=O)(=O)N1Cc1cccc(Cl)c1` gave HCMV inh -17 and MARV entry inh inconclusive.
Screening CSc1cnc2c(=O)n(C)c(=O)[nH]c2n1 returned HCV inh 25%, HCMV inh 96, MARV entry inh 6%, FMDV inh -18%, LASV entry inh 2% and Giardia FBPA inh 0%.
Screening O=C1c2ccccc2C(=O)c2c(NCc3cccnc3)cccc21 returned HCV inh inconclusive, HCMV inh inconclusive, MARV entry inh 6%, FMDV inh -13%, LASV entry inh 4% and Giardia FBPA inh -6%.
`COc1ccc(CCNC(=O)c2ccc(CNS(=O)(=O)c3ccc(C(C)(C)C)cc3)cc2)cc1OC` gave HCV inh inconclusive, HCMV inh 50, MARV entry inh -1%, FMDV inh -10%, LASV entry inh -16% and Giardia FBPA inh 1%.
CCn1c2ccccc2c2cc(NC(=O)c3ccc(C)c([N+](=O)[O-])c3)ccc21 was read as HCV inh inconclusive, HCMV inh 1, MARV entry inh -19%, FMDV inh -14%, LASV entry inh inconclusive and Giardia FBPA inh 3%.
CCOc1cc(/C=C2/NC(=O)N(Cc3ccccc3F)C2=O)ccc1O was read as HCV inh 10µM*, HCMV inh -61*, MARV entry inh 16µM*, FMDV inh -13%, LASV entry inh -25% and Giardia FBPA inh -4%.
O=C1c2cccc3c([N+](=O)[O-])ccc(c23)C(=O)N1c1ccccn1 was read as HCV inh inconclusive, HCMV inh -103*, MARV entry inh 10µM*, FMDV inh inconclusive and LASV entry inh inconclusive.
`Cc1onc(-c2ccccc2)c1C(=O)NNC(=O)c1ccccc1Br` gave HCV inh 11%, HCMV inh -16 and FMDV inh 7%.
COc1cc(C(CC(=O)Nc2ccc(Br)cn2)N2Cc3ccccc3C2=O)cc(OC)c1OC (centres undefined) was read as HCMV inh 29, FMDV inh 15% and LASV entry inh -4%[46.1 µM].
For COc1ccccc1CN1C[C@@H]2C[C@@H](C3=Cc4cc(Cl)ccc4OC3)N3CCC[C@@]23C1=O the results were HCV inh 11µM*, HCMV inh -18, FMDV inh -22% and Giardia FBPA inh -9%.
Screening Cc1ccc2c(Sc3ccc(Cl)cc3)c(C(=O)N3CCCCC3)[nH]c2c1 returned HCMV inh 9, MARV entry inh inconclusive, FMDV inh 0% and LASV entry inh -4%[46.1 µM].
CCCCc1nc2c(c3c1C[C@H](C)OC3)CN(C(=O)Cc1cccc(OC)c1)CC2 was read as MARV entry inh 2%[14.2 µM] and Giardia FBPA inh 1%[12.9 µM].
Screening O=C(COc1ccc(Br)cc1CNC1CCCC1)Nc1ccccc1 returned HCV inh inconclusive, HCMV inh 30, MARV entry inh 1.8µM*, FMDV inh -17%, LASV entry inh -22%[46.1 µM] and Giardia FBPA inh -5%.

Screens deposited in PubChem BioAssay by National Center for Advancing Translational Sciences (NCATS).
